Data as given in PubChem BioAssay AID1159580 (chemical genetic matrix, 2015).
Values joined by “and” are separate entries in the source; they are usually repeats but may differ in a detail not shown here. Identical values can stand only once. The campaign covered roughly 5,500 compounds. About 2,000 (36%) were called active. Roughly 18% stayed inconclusive and do not appear here. No stated cut-off is given here; in the data, active means normalized growth mostly below about 0.91 (no sharp cut-off); inconclusive means no clear call, values can overlap the other calls; inactive means mostly above about 0.92. This is one part of the list.

Experiment: chemical genetic growth profiling, strain panel (AID 1159580);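 further: tested at 20 µM; growth read once vehicle control cultures reached saturation at 30 °C; 1 = growth at the plate median or of vehicle wells; lower values mean less growth of the strain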
Settings: S. cerevisiae deletion strains, growth OD

Measured: normalized growth

CC(=O)O[C@H]1CC[C@]2(C)C3CC[C@@]4(C)C(CC5O[C@@]6(CCC(C)CO6)[C@@H](C)C54)C3CC[C@@H]2C1 (stereo not given in full)
inactive: locus YAL021C, strain ccr4, hits give low values 1.02 | locus YAL026C, strain drs2, hits give low values 1.02 | locus YAL030W, strain snc1, hits give low values 1.01 | locus YBL061C, strain skt5, hits give low values 1.01 | locus YBR009C, strain hhf1, hits give low values 1.03 | locus YBR021W, strain FUR4, hits give low values 0.996 | locus YBR023C, strain chs3, hits give low values 1.01 | locus YBR171W, strain sec66, hits give low values 1.03 | locus YBR229C, strain ROT2, hits give low values 0.99 | locus YBR231C, strain swc5, hits give low values 1 | locus YBR279W, strain paf1, hits give low values 1.01 | locus YCL011C, strain gbp2, hits give low values 1 | locus YCL016C, strain dcc1, hits give low values 1.01 | locus YCL029C, strain bik1, hits give low values 0.993 | locus YCL069W, strain vba3, hits give low values 1.02 | locus YCR088W, strain abp1, hits give low values 1.02 | locus YDL005C, strain med2, hits give low values 1.03 | locus YDL035C, strain GPR1, hits give low values 1.03 | locus YDL040C, strain nat1, hits give low values 1 | locus YDL074C, strain BRE1, hits give low values 1.02 | locus YDL101C, strain DUN1, hits give low values 0.986 | locus YDL185W, strain tfp1, hits give low values 0.986 | locus YDL192W, strain arf1, hits give low values 0.997 | locus YDR001C, strain nth1, hits give low values 1.01 | locus YDR069C, strain doa4, hits give low values 1.01 | locus YDR101C, strain arx1, hits give low values 0.992 | locus YDR137W, strain rgp1, hits give low values 1.04 | locus YDR159W, strain sac3, hits give low values 1.01 | locus YDR162C, strain NBP2, hits give low values 1.02 | locus YDR195W, strain ref2 1.03 | locus YDR297W, strain sur2, hits give low values 1 | locus YDR318W, strain mcm21, hits give low values 0.997 | locus YDR334W, strain swr1, hits give low values 1.03 | locus YDR335W, strain msn5, hits give low values 1.02 | locus YDR388W, hits give low values 0.991 | locus YDR392W, strain spt3, hits give low values 1.03 | locus YDR502C, strain sam2, hits give low values 0.977 | locus YEL003W, strain gim4, hits give low values 1.03 | locus YEL037C, strain rad23, hits give low values 1.02 | locus YEL061C, strain CIN8 (second series), hits give low values 1.05 | locus YEL061C, strain CIN8, hits give low values 1 | locus YER015W, strain faa2, hits give low values 1.01 | locus YER016W, strain bim1, hits give low values 1 | locus YER110C, hits give low values 0.991 | locus YER111C, strain swi4, hits give low values 1.02 | locus YER155C, strain BEM2 (second series), hits give low values 1.04 | locus YER155C, strain BEM2, hits give low values 0.975 | locus YER167W, strain BCK2, hits give low values 0.998 | locus YFR010W, strain ubp6, hits give low values 1.01 | locus YGL078C, strain dbp3, hits give low values 0.98 | locus YGL167C, strain pmr1, hits give low values 1 | locus YGL173C, strain kem1, hits give low values 1.01 | locus YGL227W, strain vid30, hits give low values 1.02 | locus YGL240W, strain doc1, hits give low values 1.02 | locus YGL248W, strain PDE1, hits give low values 0.985 | locus YGL253W, strain hxk2, hits give low values 1.01 | locus YGR135W, strain pre9, hits give low values 0.97 | locus YGR229C, strain SMI1, hits give low values 1.08 | locus YGR252W, strain gcn5, hits give low values 0.949 | locus YHR013C, strain ard1, hits give low values 1.01 | locus YHR027C, strain rpn1, hits give low values 1.02 | locus YHR030C, strain SLT2, hits give low values 0.989 and 0.998 | locus YHR079C, strain IRE1 (second series), hits give low values 0.989 | locus YHR079C, strain IRE1, hits give low values 1.01 | locus YHR094C, strain hxt1, hits give low values 0.996 | locus YHR129C, strain ARP1, hits give low values 0.996 | locus YHR142W, strain chs7, hits give low values 1.03 | locus YHR200W, strain rpn10, hits give low values 0.989 | locus YIL066C, strain RNR3, hits give low values 1.01 | locus YIL073C, strain SPO22, hits give low values 1.06 | locus YIL125W, strain kgd1, hits give low values 1 | locus YIR030C, strain dcg1, hits give low values 0.992 | locus YJL092W, strain hpr5, hits give low values 1.03 | locus YJL095W, strain BCK1 (second series), hits give low values 1 | locus YJL095W, strain BCK1, hits give low values 0.987 and 1.01 | locus YJL115W, strain asf1, hits give low values 1.01 | locus YJL129C, strain trk1, hits give low values 1.03 | locus YJL134W, strain LCB3, hits give low values 0.987 | locus YJL154C, strain vps35, hits give low values 1.01 | locus YJL164C, strain tpk1, hits give low values 1.01 | locus YJL166W, strain qcr8, hits give low values 1.01 | locus YJL168C, strain set2, hits give low values 0.993 | locus YJL187C, strain SWE1 (second series), hits give low values 0.975 | locus YJL187C, strain SWE1, hits give low values 1.01 | locus YJR043C, strain POL32, hits give low values 1.01
